Experimental data reported in article PMC10726135, “HNF4α isoforms regulate the circadian balance between carbohydrate and lipid metabolism in the liver”.
Over roughly 18,000 sequences, “log2 normalized intensity” has its median near 0.36; the highest 2% begin near 7.3. The list comes from a sample in which the highest values are over-represented; it also holds similar and randomly drawn sequences.

The sequences below were run against T1, HNF4alpha8 (COS-7 nuclear extract) (Homo sapiens, UniProt P41235-5 1-452) (assay: protein-binding microarray; COS-7 nuclear extract on double-stranded Agilent 4x180k PBM; binding buffer, salt, pH and temperature not given in the material; high values mean tight binding). Conditions: chain copies: 2; label: 3' end of strand 1 on the slide; dsDNA, one strand shown.
T1 sequence: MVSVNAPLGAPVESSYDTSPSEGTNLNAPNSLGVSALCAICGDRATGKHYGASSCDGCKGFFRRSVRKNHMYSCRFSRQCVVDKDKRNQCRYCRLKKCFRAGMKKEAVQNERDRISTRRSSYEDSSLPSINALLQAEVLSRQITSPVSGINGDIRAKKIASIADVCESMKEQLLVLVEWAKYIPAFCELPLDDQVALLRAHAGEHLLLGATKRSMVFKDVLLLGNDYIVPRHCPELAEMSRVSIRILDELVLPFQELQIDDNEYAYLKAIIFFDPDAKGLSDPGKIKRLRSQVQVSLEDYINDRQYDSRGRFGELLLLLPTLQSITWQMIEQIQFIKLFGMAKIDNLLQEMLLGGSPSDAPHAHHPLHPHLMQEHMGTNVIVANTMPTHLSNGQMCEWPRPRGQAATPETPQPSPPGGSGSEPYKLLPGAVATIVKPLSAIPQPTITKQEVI
Procedure, shortened: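 Using CaPO4, COS-7 cells were transiently transfected with a human HNF4α isoform expression vector, and their nuclear extracts were applied to a custom Agilent SurePrint G3 4x180k double-stranded oligonucleotide array (~60 nt; ~44,000 test sequences in quadruplicate). Bound HNF4α was imaged at 2-µm resolution with an Agilent G2565CA scanner. Agilent software supplied the background-corrected, normalized gProcessedSignal that serves as the binding signal.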

Row | Sequence | binding signal [log2 normalized intensity]
1 | GGGCGTGTGTTAGACTTTGGACCTGGCCTGGCCTAGGGAGATTAGAGTATCGGTCGA | 7.98
2 | GATAACATCTGGACTTTACACAGACCTTTAGCCTAGGGAGATTAGAGTATCGGTCGA | 4.07
3 | ACCACTTTGAAATAGTGACCTCTGCTGGCCGCCTAGGGAGATTAGAGTATCGGTCGA | 3.43
4 | TTAGGGGTTAGGGTTAGGGTTAGGGTTACGGCCTAGGGAGATTAGAGTATCGGTCGA | 1.17
5 | CACAGAGCAAAGGTCATGCATAGAAGTATGGCCTAGGGAGATTAGAGTATCGGTCGA | 4.43
6 | GGCGGCTAGTGTACAGGTGACCTTTGGAATGCCTAGGGAGATTAGAGTATCGGTCGA | 9.41
7 | GTCAGATGACAGAATTGGTCCTGGAACTCAGCCTAGGGAGATTAGAGTATCGGTCGA | 0.192
8 | GACCTCTGCCCTTCCACCCACTTTATCTTCGCCTAGGGAGATTAGAGTATCGGTCGA | 3.59
9 | TTTATTTGAAGAAATGGTGGACTTTGTAGCGCCTAGGGAGATTAGAGTATCGGTCGA | 6.52
10 | CATGAAGCTTCCCCTTTAACCAATATTAGCGCCTAGGGAGATTAGAGTATCGGTCGA | 0.107
11 | TCTTTTCTAAGACATAACACAGGTGACCTTGCCTAGGGAGATTAGAGTATCGGTCGA | 4.48
12 | CATGTGGTCCTAAGACTAACCTTTGACCATGCCTAGGGAGATTAGAGTATCGGTCGA | 8.37
13 | CCTTTGCACCAGAGATAATATGCTTACTTAGCCTAGGGAGATTAGAGTATCGGTCGA | 0.614
14 | ATGAACTTTGACCCACCTACATTGATATTCGCCTAGGGAGATTAGAGTATCGGTCGA | 5.5
15 | GCAATGTGGACTTTGTCCTGTGGGCTGTAAGCCTAGGGAGATTAGAGTATCGGTCGA | 8.03
16 | GGGCAAATCTGAGGTCAAAGCTGTCAGAGAGCCTAGGGAGATTAGAGTATCGGTCGA | -0.316
17 | CCCCCCAAGTTGAAGCCATCCTCCCACCTCGCCTAGGGAGATTAGAGTATCGGTCGA | 5.73
18 | CAGAAGCAATCACAAGGAATGCCCTTATCTGCCTAGGGAGATTAGAGTATCGGTCGA | 2.11
19 | TATACATTTTCCCACTTGTATGTCCAAGGGGCCTAGGGAGATTAGAGTATCGGTCGA | 1.25
20 | CCGCAGTGGGAGAGCAAGGGTCAAGGGTCAGCCTAGGGAGATTAGAGTATCGGTCGA | 7.52
21 | CCTGACCCCCAGTGGAATGTGCCCTTTGACGCCTAGGGAGATTAGAGTATCGGTCGA | 5.75
22 | CAATCCAGAAGGCGCTGAACTTTGCCTTGTGCCTAGGGAGATTAGAGTATCGGTCGA | 5.04

Row | Sequence | binding signal [log2 normalized intensity]
23 | CCACCCTATTGATGCAAGGACAATGTCTAGGCCTAGGGAGATTAGAGTATCGGTCGA | 1.38
24 | TGGAGCATGACCCTTTGCAGGTGGGAGAGGGCCTAGGGAGATTAGAGTATCGGTCGA | 0.928
25 | TTCCCCAGTGAGGATGTGTGCTCGAGGTGGGCCTAGGGAGATTAGAGTATCGGTCGA | 1.11
26 | CAGGGGTCATCAGATAGATGGTCAGTGAACGCCTAGGGAGATTAGAGTATCGGTCGA | 1.88
27 | AAGCTTCACAAAGGGCTGAGGTTAAAGTCCGCCTAGGGAGATTAGAGTATCGGTCGA | 7.44
28 | TTGTTTACTCATGTGGTCCTAAGACTAACCGCCTAGGGAGATTAGAGTATCGGTCGA | 0.432
29 | GAGACAACTGCAACAGGAGGACCTCTGGATGCCTAGGGAGATTAGAGTATCGGTCGA | -0.854
30 | ACAGCAGTGGACTTTGACCTTGGCACTGAAGCCTAGGGAGATTAGAGTATCGGTCGA | 9.68
31 | TCTTATTGCCTCATGTTTGCAGAATGGCTGGCCTAGGGAGATTAGAGTATCGGTCGA | 0.617
32 | GAGGTGTCAGCCACCCCTCCTCCTGGGGGCGCCTAGGGAGATTAGAGTATCGGTCGA | 2.93
33 | GCTTATCTGGGAGGGGGAGGTTTTGTGTCTGCCTAGGGAGATTAGAGTATCGGTCGA | 0.884
34 | CAGAGGACAGGTTTCCTGAGTTACAGATAAGCCTAGGGAGATTAGAGTATCGGTCGA | -0.778
35 | TTTGGAATTTGACCTCATTTGCTCCCAGTGGCCTAGGGAGATTAGAGTATCGGTCGA | 4.58
36 | ACTTCGCTGGAGGTGTTAAAGTGCCATTGAGCCTAGGGAGATTAGAGTATCGGTCGA | 1.75
37 | AACACCAGCAACCGCCTACCTTTGGACTTCGCCTAGGGAGATTAGAGTATCGGTCGA | 6.25
38 | ACATCAGAAGTTGGACTTTGTACATTCCAAGCCTAGGGAGATTAGAGTATCGGTCGA | 8.13
39 | CGACCTTTGCTCCCGACTCTGAGGCTCCATGCCTAGGGAGATTAGAGTATCGGTCGA | 5.96
40 | CAGTGGGAGACAGGCATTAACCCTTTAGTGGCCTAGGGAGATTAGAGTATCGGTCGA | 0.965
41 | ATGAGATACCCATTCACATGACCTTTGTCCGCCTAGGGAGATTAGAGTATCGGTCGA | 8.96
42 | CCCCTCAGTTTTTCTCTTTTGACCTTTGGAGCCTAGGGAGATTAGAGTATCGGTCGA | 9.54
43 | GCTCAGCTGGTTGCCCCTTTGACCCTCGGGGCCTAGGGAGATTAGAGTATCGGTCGA | 7.06
44 | CTTTGACCCTGTTTTGTAAACTCCCTTTGAGCCTAGGGAGATTAGAGTATCGGTCGA | 2.04

Row | Sequence | binding signal [log2 normalized intensity]
45 | TGGCTGGGCCCTGACCTCAAGTGACCTTTGGCCTAGGGAGATTAGAGTATCGGTCGA | 7.77
46 | AGATAGGACAGTGGTCTTTATGACTTGGGTGCCTAGGGAGATTAGAGTATCGGTCGA | 1.4
47 | ATTCTCACCACTAGGAAACTGACCTTTGCTGCCTAGGGAGATTAGAGTATCGGTCGA | 6.07
48 | CTCCTGTTTGTATTCCTTGTCCTTGACCCTGCCTAGGGAGATTAGAGTATCGGTCGA | 4.96
49 | TTGACCTTCGAACCCTTGCCATTTACATCAGCCTAGGGAGATTAGAGTATCGGTCGA | 6.21
50 | GCCATCTGGTGGACTTTGCTCTGCTCATTTGCCTAGGGAGATTAGAGTATCGGTCGA | 7.25
51 | TTCCACTGACTTGCAACCTTTGCCCTGTTGGCCTAGGGAGATTAGAGTATCGGTCGA | 7.2
52 | ACAGGGAAAGTATGGGTCAGCCCTGCCATCGCCTAGGGAGATTAGAGTATCGGTCGA | -0.943
53 | ATTGCCGACCTCATGAGTAGAGAGCAATCAGCCTAGGGAGATTAGAGTATCGGTCGA | -0.943
54 | AGTTTTGCAACATACTGAAAAAGGGTTGTGGCCTAGGGAGATTAGAGTATCGGTCGA | 1.23
55 | GTGGACTTTGTCCTGTGGGCTGTAAAAATCGCCTAGGGAGATTAGAGTATCGGTCGA | 5.73
56 | ACTGCCATTGATAATTCAGTTTCATTGCACGCCTAGGGAGATTAGAGTATCGGTCGA | -0.131
57 | CCACTGGTGTAAGCTCTGGAGTCCAAAGGTGCCTAGGGAGATTAGAGTATCGGTCGA | 4.54
58 | GCCAGCCAGGGCCACCCATCAGTGGACTTTGCCTAGGGAGATTAGAGTATCGGTCGA | 7.34
59 | CCTCTTGCGTGTTATCTATGGAACATGGACGCCTAGGGAGATTAGAGTATCGGTCGA | 2.5
60 | AAACAATGACCTCTGCACCCTTCCCTGAGTGCCTAGGGAGATTAGAGTATCGGTCGA | 4.47
61 | CTGAATCTCCCAGTGCTTTGATCTTCAACTGCCTAGGGAGATTAGAGTATCGGTCGA | 0.419
62 | CGTGGGCATGCCTCCCAGAGCATTGTTTATGCCTAGGGAGATTAGAGTATCGGTCGA | -0.764
63 | AGCAGCCTCAGTGGCTCACAAATGGAGTTTGCCTAGGGAGATTAGAGTATCGGTCGA | 1.92
64 | AGCCTCTCACAGTAGCCCAGGTCCTTTGGTGCCTAGGGAGATTAGAGTATCGGTCGA | 0.598
65 | TACCCCTGTGGTTGACCTTTAGTCTCTAGCGCCTAGGGAGATTAGAGTATCGGTCGA | 7.47
66 | ACTTTGGAACTCAGTTAATGTACAGAGTATGCCTAGGGAGATTAGAGTATCGGTCGA | 0.96

Row | Sequence | binding signal [log2 normalized intensity]
67 | GATGATCATGGCTCACTGCACCTTGACCTCGCCTAGGGAGATTAGAGTATCGGTCGA | 8.12
68 | CGACCTCCCCGTCACCCTCCCCGCCACCCCGCCTAGGGAGATTAGAGTATCGGTCGA | 7.01
69 | CCATTTATAAGAAACTGCTCCTGCTTGGGAGCCTAGGGAGATTAGAGTATCGGTCGA | -0.881
70 | GAATTTGGACTTTGCACTAAAAGCCATGAGGCCTAGGGAGATTAGAGTATCGGTCGA | 6.28
71 | TCAGGCACAGCTCGACCTTTGACCTTCGGCGCCTAGGGAGATTAGAGTATCGGTCGA | 10.9
72 | TACAGGGAGCTATTCTTTAACCAGAGTCTAGCCTAGGGAGATTAGAGTATCGGTCGA | -0.822
73 | TAATTGCCCTTTGCCCTTTGCCCAACCCTCGCCTAGGGAGATTAGAGTATCGGTCGA | 7.74
74 | AGAATCATCTTTGAGCTGGATGACCTTTGTGCCTAGGGAGATTAGAGTATCGGTCGA | 8.24
75 | AATAGCCCCAAATTCCTTTCAAACTGTATTGCCTAGGGAGATTAGAGTATCGGTCGA | 1.37
76 | CAAAAATGATACCCCAGAGTACAGCACTTTGCCTAGGGAGATTAGAGTATCGGTCGA | 1.2
77 | AGTCCAAAGGTCTGAGAACCAAGAGAGCCAGCCTAGGGAGATTAGAGTATCGGTCGA | 1.62
78 | AAAGAGATTGGACTTTGGCCTGTGAATCCAGCCTAGGGAGATTAGAGTATCGGTCGA | 9.05
79 | AGGGTCTTTGCAACTGTGTGTGGCCTGCACGCCTAGGGAGATTAGAGTATCGGTCGA | 1.53
80 | GGGTGGGGTGCTGCCTTTCCTGTGACTTTTGCCTAGGGAGATTAGAGTATCGGTCGA | 2.09
81 | CCTGCACACCTGCCTTTGATCAGGGACCTTGCCTAGGGAGATTAGAGTATCGGTCGA | 1.97
82 | TGGGCCAGGTATTTGGACTTTTTGTAGTTTGCCTAGGGAGATTAGAGTATCGGTCGA | 3.34
83 | TTTGTCACATTCCAGACTTTGTACAAGGGCGCCTAGGGAGATTAGAGTATCGGTCGA | 3.1
84 | GACAGCTGGGCCCTGCCTGACCTGCCCTTTGCCTAGGGAGATTAGAGTATCGGTCGA | 5.01
85 | TATGTGCTGACTGACTCCTGTTACTTCCACGCCTAGGGAGATTAGAGTATCGGTCGA | 0.0957
